Screening data from PubChem.
Most compounds without a hit are left out; they make up all but 18% or so of the library.
IL1B secr inh: inflammasome signaling inhibition, IL-1 beta readout | THP-1 LPS/ATP IL-1B secretion, AlphaLISA, 16 h; active compounds read low | AID 743279 | actives 4.7% (n = 360,000) | activity change, % at 57.5 µM; in the data active = activity change below about -50%; inconclusive = mostly about -30% to -49%
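THP-1 cells pretreated 1 hr with compounds (up to 57.5 uM final), then stimulated with LPS (250 ng/mL final) plus ATP (1.25 mM final); secreted IL-1B measured by AlphaLISA after 16 hr, decreased signal indicating inhibition.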
LDHA inh: blocks human lactate dehydrogenase A. activity change, % (values are at about 110 or 230 µM). purified LDHA, NADH/diaphorase-resazurin fluorescence; active compounds read low. P00338. actives 0.15% (n = 480,000); in the data active = activity change below about -30%; inconclusive = mostly about -25% to -30%;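 note: plate controls were DMSO wells for no effect and wells without enzyme for full effect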
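Human LDH5 at 2 nM final in Tris HCl pH 7.4 with 0.06 mM NADH and 0.2 mM pyruvate, reacted 5 minutes at room temperature. Remaining NADH coupled via diaphorase/resazurin; resorufin fluorescence read at 0 and 20 minutes, normalized to enzyme-free and DMSO wells.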
RORg inh: ROR gamma (mouse) transcription inhibition; P51450; Drosophila S2 Gal4-RORgamma UAS-luciferase reporter, 20 h; Potency, µM (series often up to 53.6 µM), for the others: top-dose activity change, negative = inhibition, most hits filed as inhibitors; actives 5.4% (n = 310,000); AID 2551; note: potency is the fitted concentration of half-maximal effect; nearly all actives have a fitted effect of over 60% in size
Target sequence (P51450 whole entry, looked up, the tested form may be a part): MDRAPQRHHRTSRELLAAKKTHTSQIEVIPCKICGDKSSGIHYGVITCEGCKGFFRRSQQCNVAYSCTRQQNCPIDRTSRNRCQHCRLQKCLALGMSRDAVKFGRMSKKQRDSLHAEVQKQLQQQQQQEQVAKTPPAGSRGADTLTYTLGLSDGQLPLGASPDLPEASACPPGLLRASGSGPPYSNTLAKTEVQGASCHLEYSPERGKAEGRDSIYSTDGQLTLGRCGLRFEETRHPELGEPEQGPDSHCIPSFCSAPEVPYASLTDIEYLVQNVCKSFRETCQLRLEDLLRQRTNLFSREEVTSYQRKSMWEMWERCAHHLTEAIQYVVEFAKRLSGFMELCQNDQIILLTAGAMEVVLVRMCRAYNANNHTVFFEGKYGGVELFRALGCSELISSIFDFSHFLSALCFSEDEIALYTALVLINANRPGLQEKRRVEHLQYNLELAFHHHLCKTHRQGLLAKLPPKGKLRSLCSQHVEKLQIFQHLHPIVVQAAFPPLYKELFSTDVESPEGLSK
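ROR gamma transcriptional activity was tracked as Gal4-UAS luciferase output in stably transfected Drosophila Schneider cells, with compound added 1 hr before 700 uM copper sulfate induction and a 20 hr ambient-temperature incubation.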
TDP1 cell noCPT: qHTS for Inhibitors of human tyrosyl-DNA phosphodiesterase 1 (TDP1): qHTS in cells in absence of CPT | DT40 Tdp1-/- hTDP1 cells, no CPT, ATP luminescence, 48 h | actives 15% (n = 420,000) | Potency, µM (top dose mostly 46.2 µM), for inactives: at the top dose activity change, negative = growth inhibition, actives largely listed as inhibitors; note: potency is the fitted concentration of half-maximal effect; nearly all actives have a fitted effect of over 55% in size
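No-CPT arm: Tdp1-/-;hTDP1 DT40 cells (400/well) plus compounds, incubated ≥48 hr at 37 °C. Readout CellTiter-Glo luminescence.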
Gal4-VP16 FLuc: counter-screen for ROR gamma inhibitors: Gal4-VP16 reporter | Drosophila S2 Gal4-VP16 UAS-luciferase, luminescence, 20 h | Potency, µM (highest dose often 53.6 µM), for inactives: top-dose activity, negative = inhibition, most hits filed as inhibitors | actives 3.5% (n = 310,000);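 note: Gal4-VP16 expression switched on by copper sulfate through the metallothionein promoter; potency is the fitted concentration of half-maximal effect; nearly all actives have a fitted effect of over 50% in size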
DT40 TDP1 CPT: DT40-hTDP1 cell growth loss with CPT; chicken DT40 Tdp1-/-;hTDP1 cells + 20 nM CPT, ATP luminescence, 48 h; Potency, µM (titrated, usually from 46.2 µM), for inactives: top-dose activity change, negative = growth inhibition, most hits filed as inhibitors; actives 12% (n = 420,000); AID 686979; note: potency is the fitted concentration of half-maximal effect; nearly all actives have a fitted effect of over 55% in size
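Chicken DT40 Tdp1-/- cells complemented with human TDP1, 400 cells/well, exposed to compounds plus 20 nM camptothecin for at least 48 h at 37 C; viability read as ATP content by CellTiter-Glo luminescence.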
Active calls of the source: *; u = inconclusive; x = not tested or not shown; [ ] = remark or other dose. Unless noted, calls come from the whole dose curve; as a rule, active = well fitted curve in the direction sought with a large enough effect; inconclusive = small, poorly fitted or top-dose-only effect, or another doubt; inactive = no such curve, though single readings can be large; an effect the other way counts as inactive or inconclusive. Unless noted, % is set by controls: 0 for no effect and ±100 for the full control effect.

SMILES	IL1B secr inh	LDHA inh	RORg inh	TDP1 cell noCPT	Gal4-VP16 FLuc	DT40 TDP1 CPT
Cc1csc(SCC(=O)Nc2nc(-c3ccccc3)cs2)n1	-10.0	-5.8	u	u	-3.9%	u
COc1ccc(NC(=O)c2cc(C3CCCCN3C(=O)c3ccccc3)on2)c(C)c1 (stereo unspecified)	11.0	-6.7	x	9.2µM*	x	18.4µM*
CC1(C(=O)Nc2cccc(C#N)c2)CCN1C(=O)C1(c2ccccc2)CC1 (stereo unspecified)	21.1	-3.2	x	u	x	5.17µM*
Cc1cccc(-c2cc(C(=O)NCc3ccncc3)c3ccccc3n2)c1	x	-8.5	x	x	x	x
CC(=O)N1CCN(S(=O)(=O)c2cccc(C(=O)OCN3C(=O)c4ccccc4C3=O)c2)CC1	-4.6	-3.6	-24.8%	-23.5%	-22.8%	-21.7%
COc1ccccc1/C=C1/C(=O)N(c2ccccc2)N=C1C	2.7	-0.6	-18.1%	-17.3%	-1.2%	-22.2%
CCCCCCCNC(=O)C1(CC2CC(c3ccccc3)=NO2)CCN(C(=O)OC(C)(C)C)CC1 (stereo unspecified)	-4.1	-2.7	x	18.4µM*	x	u
CCOC(=O)C1CCN(C(=O)C2CCN(C3=NS(=O)(=O)C(c4ccc(C)c(C)c4)=C3C)CC2)CC1	x	-2.7	x	u	x	16.4µM*
O=C(Nc1cccc(C(F)(F)F)c1)c1cc(=O)c2ccccc2o1	x	4.4	x	x	x	x
COc1ccc(-c2nn(C)c3sc(C(=O)N4CCN(c5ccccc5F)CC4)cc23)cc1OC	x	-8.4	x	u	x	u
O=C(O)c1cc(Cl)ccc1Br	x	2.3	x	x	x	x
CCOc1ccc(OC(=O)c2c(-c3ccccc3Cl)noc2C)cc1	x	-3.0	x	20.6µM*	x	u
COc1ccc(/C=N/Nc2nnc(-c3ccccc3)c(=O)[nH]2)cc1	-71.2*	-2.9	-29.3%	7.31µM*	-5.3%	11.6µM*
CSc1nc(C(C)C)nc(C)c1C(=O)Nc1ccc(Cl)cc1C	x	2.0	x	x	x	x
Cc1ccc(C(=O)N2CCCC(C(=O)c3cc(F)ccc3F)C2)s1 (stereo unspecified)	-27.4	-5.2	44.3%	u	-2.4%	u
CCCc1cc(=O)n2[nH]c(NC(=O)Cc3ccccc3)nc2n1	x	13.3	x	x	x	x
COc1ccccc1NS(=O)(=O)c1ccc(Cl)c(NC(=S)NC(=O)C2CCCC2)c1	-6.2	-1.0	u	29.1µM*	u	23.1µM*
O=C(NCC1(c2ccccc2)CC1)c1cccc(S(=O)(=O)N2CCOCC2)c1	x	-10.9	x	x	x	x
CC(=O)NCCNc1nc(NCc2ccccc2)nc2ccsc12	88.9	-6.4	x	u	x	u
Cc1ccc(C(=O)N2CCN(c3ccc([N+](=O)[O-])c(NCc4ccco4)c3)CC2)cc1	-26.4	-2.5	28.1%	16.4µM*	0.2%	u
O=C(N/N=C/c1cc(Br)ccc1O)c1ccncc1	162.3	0.0	6.31µM*	1.64µM*	u	4.61µM*
O=C(NCCc1csc(-c2cccnc2)n1)c1cccs1	-15.0	-5.1	u	20.6µM*	26.5%	u
Cn1c(=O)c2c(ncn2CCC(=O)Nc2ccccc2F)n(C)c1=O	x	1.7	x	x	x	x
COc1ccccc1/C=C/C=C(/C#N)C(=O)Nc1ccccc1C(=O)O	x	8.7	x	x	x	x
Cc1cc(C)c2c(CC(=O)N(Cc3ccc(Cl)cc3)Cc3ccco3)coc2c1	x	-1.2	x	8.2µM*	x	u
SMILES	IL1B secr inh	LDHA inh	RORg inh	TDP1 cell noCPT	Gal4-VP16 FLuc	DT40 TDP1 CPT
c1ccc(-c2nnc(NC3=NCCC3)o2)cc1	28.4	-11.1	7.08µM*	-12.7%	-0.1%[10 µM]	-13.4%
COc1ccccc1CNc1ncnc2cc(OC)c(OC)cc12	-20.2	-0.8	15.8%	23.1µM*	-2.3%	20.6µM*
COCc1ccc(C(=O)NC(C)c2ccc(F)c(F)c2)cc1 (stereo unspecified)	x	-0.2	x	x	x	x
CN(C)S(=O)(=O)c1cccc(C(=O)C2=C3SC=C(c4ccccc4)N3CC2)c1	6.7	-10.6	1.6%	23.1µM*	2.5%	u
CCOC(=O)N/N=C/c1ccccc1OCc1ccc(Cl)cc1	-21.6	-2.8	u	29.1µM*	-5.3%	u
CCOc1ccc(NC(=O)c2cnn(-c3ccc(C)c(C)c3)c2C2CCN(C(=O)OC(C)(C)C)CC2)cc1	x	3.6	x	16.4µM*	x	16.4µM*
CC(C)C(=O)Nc1ccc(N2CCOCC2)c(S(=O)(=O)Nc2ccccc2Cl)c1	-14.4	-2.3	x	13µM*	x	u
Cc1cc(C)c(C(=O)NC2CC(C)(C)Cc3c2cnn3-c2cccc(F)c2)[nH]1 (stereo unspecified)	-3.7	-5.0	x	u	x	u
O=C(O)CCc1ccc(-c2cccs2)n1CC1CCCO1 (stereo unspecified)	3.8	-15.3	-44.8%	-4.4%	7.3%	0.4%
Cc1oc(-c2nc(C#N)c(N3CCOCC3)o2)cc1S(=O)(=O)N1CCCC1	x	0.3	x	x	x	x
CC(Oc1ccc(F)cc1)C(=O)Nc1cccc(S(=O)(=O)N(C)c2ccccc2)c1 (stereo unspecified)	9.0	2.0	x	16.4µM*	x	u
Cn1c(=O)[nH]c(=O)c2c1nc(NCCCO)n2Cc1ccccc1	x	-2.1	x	x	x	x
O=C(Cc1c[nH]c2ccccc12)OC/C=C/c1ccccc1	x	10.9	x	x	x	x
Cc1noc(/C=C/c2ccccc2F)c1S(=O)(=O)N1CCC(C(=O)N2CCOCC2)CC1	x	-2.0	x	x	x	x
O=C(Nc1cccc(-c2nc3ccccc3o2)c1)c1ccccc1Br	x	-10.8	x	x	x	x
CCOC(=O)c1ccc(NC(=O)C2CC(=O)Nc3cc(F)ccc32)cc1 (stereo unspecified)	x	13.9	x	x	x	x
Cn1c2c(c3cnc4cc(Cl)ccc4c31)CN(Cc1ccc(Cl)cc1)CC2	x	4.9	x	7.08µM*	x	7.94µM*
CCOc1ccc(-c2cc(C(=O)N3CCN(c4ccccn4)CC3)c3ccccc3n2)cc1	-26.7	2.5	1.4%	9.2µM*	-23.4%	5.8µM*
COc1ccc(-n2ncc3c(NCC(C)C)ncnc32)cc1	-25.4	0.6	39.5%	u	-1.2%	u
CCCCCCCNC(=O)C1(CC2CC(c3ccccc3)=NO2)CCN(C(=O)c2ccccc2)CC1 (stereo unspecified)	0.0	-2.0	x	16.4µM*	x	u
